Experiment [1] has as its system Human papillomavirus type 1a protein E7 (residues 44-93). The experiment in a line: small molecules binding HPV E7 44-93 – biochemical, small-molecule microarray, residues 44-93, 635 nm fluorescence, primary screen (AID 1108).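 Also: E7 fragment applied at 1 µg/mL in TBST for 1 h at 4 C; score combines spot fluorescence with its signal to noise ratio.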 Particulars: fluorescence 635 nm, higher = more signal.
The nature of experiment [2]: hepatitis C replication reporter changes, two-sided – Huh7 cells, luciferase reporter, HCV replication inhibitor project, primary screen (AID 1109).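 Also: huh7 hepatoma cells harbouring a luciferase neomycin HCV replicon reporter; luciferase luminescence as measure of HCV replicon replication; test concentration not given here.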 Particulars: Huh7 HCV replicon luciferase reporter, 48 h; higher = more signal.
Experiment [3] deals with Left-right determination factor 2 (Homo sapiens) (UniProt O00292). The experiment in a line: small molecules binding LEFTY2 protein – biochemical, small-molecule microarray, 635 nm fluorescence scan, primary screen (AID 1110). Particulars: higher = more signal.
Chain of Left-right determination factor 2 (Homo sapiens) (O00292 whole entry, looked up): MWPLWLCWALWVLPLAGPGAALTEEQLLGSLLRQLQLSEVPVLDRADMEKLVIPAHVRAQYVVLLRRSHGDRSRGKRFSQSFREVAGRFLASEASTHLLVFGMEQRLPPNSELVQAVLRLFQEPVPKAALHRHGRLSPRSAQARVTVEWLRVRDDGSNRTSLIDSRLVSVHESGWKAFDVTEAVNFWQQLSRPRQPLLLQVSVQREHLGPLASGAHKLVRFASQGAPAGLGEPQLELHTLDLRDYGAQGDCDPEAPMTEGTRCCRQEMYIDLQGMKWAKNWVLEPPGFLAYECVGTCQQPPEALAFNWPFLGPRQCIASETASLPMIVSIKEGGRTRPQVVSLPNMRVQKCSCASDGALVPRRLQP
Experiment [4] has as its target Calmodulin-1 (Homo sapiens) (UniProt P0DP23). As to the kind of experiment: small molecules binding calmodulin-1 with EGTA – biochemical, small-molecule microarray, Cy5-labelled CALM1, profiling panel (AID 1111).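 Also: labelled calmodulin applied in Tris saline Tween buffer holding calcium plus EGTA and DTT.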 Particulars: Cy5-CALM1 binding fluorescence, higher = more signal.
The target is the same in experiment [5]. As to the kind of experiment: small molecules binding Ca-loaded calmodulin-1 – biochemical, small-molecule microarray, Cy5-labelled CALM1, plus calcium, artefact control for SMM control-protein annotation, profiling panel (AID 1112).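 Also: score merges spot fluorescence with signal to noise from triplicate slides.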 Particulars: Cy5-CALM1 binding fluorescence, higher = more signal.
The nature of experiment [6]: probe aWnt5a binding to arrayed compounds – biochemical, biotinylated probe, 635/667 nm fluorescence, primary screen (AID 1113).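 Also: score merges 667 nm fluorescence intensity with signal-to-noise per printed feature.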 Conditions: small-molecule microarray, higher = more signal.
Experiment [7] in a line: probe aShh binding to arrayed compounds – biochemical, biotinylated probe, 635/667 nm fluorescence, primary screen (AID 1114).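 Also: probe is biotin-labelled aShh protein from a stem cell growth factor screen; measures binding of labelled protein to compounds printed on the slide; score merges feature fluorescence at 667 nm with signal-to-noise.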 Particulars: small-molecule microarray, higher = more signal.
Experiment [8] in a line: probe aNog binding to arrayed compounds – biochemical, biotinylated probe, 635/667 nm fluorescence, primary screen (AID 1115).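 Also: probe is biotinylated aNog protein used at 0.15 µg/mL for 1 h at 4 C; z-score combines 667 nm fluorescence of each spot with its signal to noise.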 Particulars: small-molecule microarray, higher = more signal.
The target of experiment [9] is Torsin-1A-interacting protein 1 (Homo sapiens) (UniProt Q5JTV8). The experiment in a line: compound microarray binding of lysate hLAP1 – cell lysate, small-molecule microarray, COS7 lysate, 635/667 nm fluorescence, primary screen (AID 1116). Conditions: 635 nm fluorescence, higher = more signal.
Chain of Torsin-1A-interacting protein 1 (Homo sapiens) (Q5JTV8 whole entry, looked up): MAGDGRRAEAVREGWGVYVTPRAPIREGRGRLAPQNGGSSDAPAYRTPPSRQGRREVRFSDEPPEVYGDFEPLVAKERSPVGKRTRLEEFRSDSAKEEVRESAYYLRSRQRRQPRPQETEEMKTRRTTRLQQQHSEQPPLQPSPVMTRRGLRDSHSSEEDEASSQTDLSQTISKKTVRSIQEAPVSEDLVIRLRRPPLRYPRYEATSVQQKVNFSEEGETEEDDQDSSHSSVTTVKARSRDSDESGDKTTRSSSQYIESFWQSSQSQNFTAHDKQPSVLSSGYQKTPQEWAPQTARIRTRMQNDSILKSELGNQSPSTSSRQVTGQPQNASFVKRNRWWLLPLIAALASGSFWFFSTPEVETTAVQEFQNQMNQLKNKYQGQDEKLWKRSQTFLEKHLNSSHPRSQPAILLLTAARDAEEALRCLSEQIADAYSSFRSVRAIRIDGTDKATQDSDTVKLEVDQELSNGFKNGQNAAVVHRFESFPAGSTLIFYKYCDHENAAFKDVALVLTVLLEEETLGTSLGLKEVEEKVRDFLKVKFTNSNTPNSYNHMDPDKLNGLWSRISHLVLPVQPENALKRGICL
The target of experiment [10] is Alpha-bungarotoxin (Bungarus multicinctus) (UniProt P60615). The experiment in a line: compounds binding labelled alpha-BTX control protein – biochemical, small-molecule microarray, Alexa647 label, 635/667 nm fluorescence, artefact control for SMM control protein annotation, profiling panel (AID 1117). Particulars: alpha-BTX-A647 binding fluorescence, higher = more signal.
Chain of Alpha-bungarotoxin (Bungarus multicinctus) (P60615 whole entry, looked up): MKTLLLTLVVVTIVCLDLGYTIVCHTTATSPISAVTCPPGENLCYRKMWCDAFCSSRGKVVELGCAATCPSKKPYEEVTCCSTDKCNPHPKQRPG

For experiment [11], the target named is Albumin (Bos taurus) (UniProt P02769). The experiment in a line: compounds binding labelled BSA control protein – biochemical, small-molecule microarray, Alexa647 label, 635/667 nm fluorescence, artefact control for SMM control protein annotation, profiling panel (AID 1118).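 Also: score merges 667 nm emission intensity and signal-to-noise per printed compound spot.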 Particulars: BSA-A647 binding, fluorescence 635 nm, higher = more signal.
Chain of Albumin (Bos taurus) (P02769 whole entry, looked up): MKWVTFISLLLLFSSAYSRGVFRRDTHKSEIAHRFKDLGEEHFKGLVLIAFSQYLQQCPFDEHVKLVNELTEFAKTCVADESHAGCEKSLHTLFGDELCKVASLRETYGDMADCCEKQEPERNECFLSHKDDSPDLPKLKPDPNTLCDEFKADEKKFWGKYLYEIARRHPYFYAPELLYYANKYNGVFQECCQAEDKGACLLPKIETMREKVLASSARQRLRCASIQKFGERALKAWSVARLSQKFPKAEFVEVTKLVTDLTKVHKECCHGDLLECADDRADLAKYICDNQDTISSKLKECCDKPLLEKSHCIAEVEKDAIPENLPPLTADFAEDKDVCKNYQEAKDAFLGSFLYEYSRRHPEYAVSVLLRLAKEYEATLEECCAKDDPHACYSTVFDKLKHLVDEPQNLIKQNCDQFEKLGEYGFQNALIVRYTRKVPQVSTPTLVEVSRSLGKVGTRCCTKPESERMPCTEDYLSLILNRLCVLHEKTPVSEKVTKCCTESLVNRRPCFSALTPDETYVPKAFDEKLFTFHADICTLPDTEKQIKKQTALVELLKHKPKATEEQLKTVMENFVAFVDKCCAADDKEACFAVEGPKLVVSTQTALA
The nature of experiment [12]: probe aXIP binding to arrayed compounds – biochemical, NeuroSMM set, 635/667 nm fluorescence, primary screen (AID 1119).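 Also: probe is the protein aXip251-270 applied at 1 µg/mL to compound-printed slides; binding of probe to printed compounds measured as 667 nm fluorescence plus signal to noise.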 Particulars: small-molecule microarray, higher = more signal, called active from +8 up or from −8 down.
A short description of experiment [13]: probe aNOTCH3 binding on compound microarray – biochemical, small-molecule microarray, 635/667 nm fluorescence, primary screen (AID 1120).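 Also: probe is a biotin-tagged antibody raised against NOTCH3 rather than NOTCH3 protein; score merges spot fluorescence near 667 nm with spot signal to noise.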 Particulars: higher = more signal.
Experiment [14] in a line: probe aNOTCH2 binding on compound microarray – biochemical, small-molecule microarray, 635/667 nm fluorescence, primary screen (AID 1121).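 Also: score merges feature fluorescence read at 667 nm with its signal to noise.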 Particulars: higher = more signal.
The target of experiment [15] is Carbonic anhydrase 2 (Homo sapiens) (UniProt P00918). As to the kind of experiment: compounds binding carbonic anhydrase 2 – biochemical, small-molecule microarray, Alexa647-labelled CAII, profiling panel (AID 1122). Particulars: CAII-A647 binding fluorescence, higher = more signal.
Experiment [16] can be described thus: COS7 lysate on small-molecule microarray, probe aHis, 635 nm (AID 1123).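 Also: z-score combines 667nm fluorescence intensity with signal-to-noise per printed compound spot.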 Conditions: COS7 cell lysate, fluorescence, higher = more signal.
Experiment [17] can be described thus: probe aLAP1 signal on lysate-treated microarray – cell lysate, small-molecule microarray, COS7 lysate, primary screen (AID 1124).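 Also: lysate comes from COS7 cells expressing LAP1 and is applied at 0.3 µg/mL; score merges spot fluorescence near 667 nm with signal-to-noise over triplicate slides.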 Conditions: probe aLAP1, fluorescence, higher = more signal.
For experiment [18], the system named is Sam68 (KHDRBS1). The experiment in a line: compounds binding KHDRBS1 protein – biochemical, small-molecule microarray, 635 nm fluorescence, primary screen (AID 1125).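 Also: score merges 667 nm channel intensity with signal to noise over triplicate slides.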 Particulars: higher = more signal.
The subject of experiment [19] is Chordin-like protein 2 (CHRDL2). The experiment in a line: compounds binding chordin-like 2 – biochemical, small-molecule microarray, 635 nm fluorescence, primary screen (AID 1126).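 Also: printed compound slides probed with Chrdl2 protein at 4 µg/mL for 1 h at 4 C; score merges 667 nm emission intensity with signal to noise over three replicate slides.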 Conditions: fluorescence 635 nm, higher = more signal.
For experiment [20], the target named is Concanavalin-A (Canavalia ensiformis) (UniProt P02866). The experiment in a line: compounds binding concanavalin A lectin – biochemical, small-molecule microarray, Alexa647 label, 635 nm, artefact control for SMM control protein annotation, primary screen (AID 1127).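 Also: z combines 667 nm emission intensity with signal-to-noise across three replicate slides.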 Conditions: ConA-A647 binding fluorescence, higher = more signal.
Chain of Concanavalin-A (Canavalia ensiformis) (P02866 whole entry, looked up): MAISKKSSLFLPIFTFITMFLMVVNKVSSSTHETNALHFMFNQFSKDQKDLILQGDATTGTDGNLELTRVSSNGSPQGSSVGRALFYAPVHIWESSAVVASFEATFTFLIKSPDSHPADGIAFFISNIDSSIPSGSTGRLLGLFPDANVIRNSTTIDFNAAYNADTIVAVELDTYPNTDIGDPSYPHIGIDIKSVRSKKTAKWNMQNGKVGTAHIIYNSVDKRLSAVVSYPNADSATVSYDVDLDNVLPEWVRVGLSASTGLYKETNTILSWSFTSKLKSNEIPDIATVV

Calls of active or inactive are those of the source.

As to `COCCCNC(=O)[C@@]1(Cc2ccccc2N=[N+]=[N-])N=C(c2ccc(OCCCO)cc2)O[C@H]1c1ccccc1CN=[N+]=[N-]`, the composite z-score in experiment [1] stood at 1.44; in [3], 0.0627; in experiment [4] it was 0.941; in experiment [5], 0.0507; in experiment [6] it was 0.0676; in experiment [7] it was 0.551. Moreover, the composite z-score amounted to 1.47 in experiment [8]; 1.54 in experiment [9]; 1.71 in [10]; 0.771 in experiment [11]; 0.315 in [13]; 0.034 in experiment [14]. Moreover, the composite z-score in experiment [15] is 0.697; in experiment [16], 2.69; in [17], 0.565; in [18], 1.29; in experiment [19], -0.508; in experiment [20], 1.01. In experiment [2], the z-score was -2.86. Also, the composite Z-score in experiment [12] was 0.103 (inactive).
For the molecule `C=CC[C@]1(C(=O)NCC(O)CO)N=C(c2ccc(OCCCO)cc2)O[C@H]1c1ccccc1N=[N+]=[N-]` (stereo not given in full), the composite z-score in experiment [1] was 1.14; in experiment [3], -0.571; in experiment [4], 1.64; in experiment [5], 0.479; in experiment [6], 0.106; in experiment [7], 1.09. The composite z-score is 1.68 in experiment [8]; 2.75 in experiment [9]; -0.0575 in experiment [10]; 0.933 in [11]; 0.0876 in experiment [13]; 0.132 in [14]. In addition, the composite z-score is 0.766 in experiment [15]; 2.78 in [16]; 1.41 in [17]; 0.645 in experiment [18]; -0.451 in experiment [19]; -0.0308 in [20]. The same molecule returned a z-score in experiment [2] of -0.0862. Also, the composite Z-score in experiment [12] is 0.171 (inactive).
With `C#CCNS(=O)(=O)N(C)C`, the composite z-score in experiment [1] was 0.638; in experiment [3], 0.713; in experiment [4] it was -0.157; in experiment [5] it was -0.687; in experiment [6], -0.096; in experiment [7], 0.0463. Also, the composite z-score is -0.168 in experiment [8]; 0.0976 in [9]; 0.601 in experiment [10]; 0.225 in experiment [11]; -0.124 in experiment [13]; -0.14 in experiment [14]. The composite z-score in [15] was -0.107; in experiment [16], 0.214; in experiment [17], -0.113; in [18], 0.815; in experiment [19] it was 0.497; in experiment [20], 0.0968. The z-score in [2] is 0.119. For the same molecule, the composite Z-score in experiment [12] was 0.0498 (inactive).
In the case of `CCCN1C(=O)[C@@]2(Cc3ccccc3)N=C(c3ccc(OCCCO)cc3)O[C@H]2c2ccccc21`, the composite z-score in [1] was 1.36; in [3], 0.133; in [4], -0.141; in [5], -0.489; in experiment [6], -0.101; in experiment [7] it was 0.195. Moreover, the composite z-score is 0.0716 in experiment [8]; 1.48 in [9]; 1.6 in [10]; 0.508 in experiment [11]; 0.204 in experiment [13]; 0.0055 in [14]. The composite z-score was found to be 0.329 in experiment [15]; 2.69 in experiment [16]; 0.688 in [17]; 1.3 in experiment [18]; 0.804 in experiment [19]; 0.96 in [20]. In [2], this molecule returned a z-score of -2.1. Besides, the composite Z-score in experiment [12] was 0.72 (inactive).
Take `CCCC=C(CCC)[C@@H](NS(=O)(=O)c1ccccc1)c1ccc(C(F)(F)F)cc1`: the composite z-score was determined as 1.37 in experiment [1]; 0.0643 in experiment [3]; 1.73 in [4]; 0.726 in experiment [5]; 0.0495 in experiment [6]; 0.432 in [7]. Moreover, the composite z-score in experiment [8] was -0.475; in [9] it was 1.31; in experiment [10], 1.28; in [11] it was 0.871; in experiment [13], 0.23; in experiment [14], 0.277. Besides, the composite z-score turned out to be 0.578 in [15]; 2.65 in [16]; 0.17 in experiment [17]; 1.32 in [18]; 0.24 in [19]; 1.09 in experiment [20]. In experiment [2], this molecule returned a z-score of -2.28. Further, the composite Z-score in experiment [12] is 0.35 (inactive).
With `CCOC(=O)C[C@H]1[C@H](OC(=O)c2ccc(C(=O)c3ccccc3)cc2)[C@@H](NC(=O)C2CCCCC2)c2cc(OCCCO)ccc2N1C(=O)Cc1ccc(OC)cc1`, the composite z-score in experiment [1] is 0.773; in experiment [3], 0.0258; in experiment [4] it was 1.13; in [5] it was 0.304; in [6], -0.0907; in [7] it was -0.0769. Also, the composite z-score is -0.0597 in experiment [8]; 0.602 in experiment [9]; 0.237 in experiment [10]; 0.442 in [11]; 0.18 in experiment [13]; 0.208 in experiment [14]. Besides, the composite z-score in [15] came out at 0.106; in [16], 0.954; in experiment [17] it was 1.04; in [18] it was 0.693; in experiment [19] it was 0.386; in experiment [20], 0.312. Further, the z-score in [2] is -1.96. In addition, in experiment [12], the composite Z-score is 0.442 (inactive).
On to `Cc1ccc(N2C(=O)c3ccccc3[C@](C)(C(=O)NC(C)C)[C@@H]2c2ccc(CO)cc2)nc1`, for which the composite z-score in [1] was -1.24; in [3] it was -3.6; in experiment [4] it was -1.12; in experiment [5], -0.862; in experiment [6], -0.219; in experiment [7] it was -0.49. The composite z-score in experiment [8] is -0.441; in [9] it was 0.177; in experiment [10], 0.24; in [11], -0.546; in [13] it was -0.571; in experiment [14] it was -0.183. The composite z-score is 0.706 in experiment [15]; 1.64 in experiment [16]; -0.699 in experiment [17]; -1.55 in [18]; -1.13 in [19]; -1.73 in experiment [20]. In [2], this molecule registered a z-score of -0.406. Besides, the composite Z-score in [12] was -1.02 (inactive).
Take `O=C(C=C(CC(O)c1cccc(Cl)c1)OCCF)OCCF` (stereo not given): the composite z-score was -2.46 in experiment [1]; -0.492 in experiment [3]; -0.277 in experiment [4]; 0.896 in experiment [5]; -0.0678 in [6]; 0.0278 in [7]. In addition, the composite z-score in experiment [8] was 0.0014; in [9] it was 0.516; in experiment [10], 0.392; in [11] it was 0.912; in experiment [13], -0.0903; in [14], -0.0746. The composite z-score in experiment [15] is 0.0119; in experiment [16] it was 0.143; in experiment [17], 0.624; in experiment [18], -2.33; in experiment [19], -0.594; in [20], -0.444. The same molecule returned a z-score in experiment [2] of -0.641. In addition, the composite Z-score in experiment [12] is -0.361 (inactive).
Regarding `COc1ccc([Si](C)(C)[C@H]2[C@H](CCn3cc(CCO)nn3)O[C@@]3(C(=O)N(Cc4cccc(N5C(=O)c6cccc7cccc5c67)c4)c4ccccc43)[C@@H]2C)cc1`, the composite z-score in [1] is 1.1; in experiment [3] it was 0.464; in [4], 0.35; in experiment [5], 0.241; in experiment [6], -0.136; in [7], 0.131. Besides, the composite z-score is 1.01 in experiment [8]; 1.46 in experiment [9]; 1.07 in [10]; 0.451 in experiment [11]; 0.0311 in [13]; -0.0974 in experiment [14]. Also, the composite z-score turned out to be 0.584 in experiment [15]; 0.791 in [16]; 1.65 in experiment [17]; 1.22 in experiment [18]; 0.438 in [19]; 1.11 in experiment [20]. The molecule further displayed a z-score in experiment [2] of -5.14. The composite Z-score in [12] was 0.525 (inactive).

Source of the values: PubChem BioAssay.
